PfM18AAP inh-1: blocks P. falciparum M18 aspartyl aminopeptidase; inhibition, % at 7.35 µM; recombinant PfM18AAP, H-Glu-NHMec fluorogenic cleavage; 290,000 compounds, 1.2% hits;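 active = inhibition above the campaign mean inhibition over all tested compounds plus 3 SD, cut at about 28% in these data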;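 also: 0% = plate median of test compound wells and 100% = 2 mM ZnCl2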
PAFAH1B3 inh: PAFAH1B3 (human) inhibition | Q15102 | recombinant PAFAH1B3, FP-rhodamine probe, fluorescence polarization | inhibition, % at 3.39 µM | 340,000 compounds, 0.28% hits;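 active = inhibition above the screen-wide average of all tested compounds plus 3 SD, cut at about 25% in these data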;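 also: 0% = enzyme with DMSO only and 100% = wells lacking PAFAH1B3 protein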
Target sequence (Q15102 whole entry, looked up): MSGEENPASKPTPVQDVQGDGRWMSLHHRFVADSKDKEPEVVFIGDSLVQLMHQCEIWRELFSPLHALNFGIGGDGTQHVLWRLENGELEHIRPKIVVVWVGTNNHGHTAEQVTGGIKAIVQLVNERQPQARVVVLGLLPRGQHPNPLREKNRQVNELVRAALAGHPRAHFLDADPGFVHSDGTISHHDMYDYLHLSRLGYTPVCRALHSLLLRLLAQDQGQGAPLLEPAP
PAFAH1B2 inh: blocks human PAF acetylhydrolase 1b catalytic subunit 2. P68402. recombinant PAFAH1B2, FP-rhodamine activity probe, fluorescence polarization. inhibition, % at 3.39 µM. 340,000 compounds, 1.2% hits. AID 492953;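 active = inhibition above the mean of all tested compounds plus 3 SD, cut at about 24% in these data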;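 also: 0% = enzyme with DMSO and 100% = wells lacking PAFAH1B2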
pPAFAH inh: pPAFAH (human) enzyme inhibition; recombinant pPAFAH, FP-rhodamine probe fluorescence polarization; AID 463082; Q13093; inhibition, % at 3.39 µM; 330,000 compounds, 1.5% hits;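 active = inhibition above the mean inhibition across the screen plus 3 SD, cut at about 25% in these data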;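 also: inhibitors block binding of the rhodamine activity-based probe so polarization drops; 0% = enzyme with DMSO and 100% = wells lacking pPAFAH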
DSG3 Ab inh: inhibitors of pemphigus antibody binding to human desmoglein-3; P32926; DSG3-coupled beads, scFv-anti-DSG3-GFP binding, flow cytometry; hits give low values; binding (percent of control), % at 10 µM; 310,000 compounds, 0.48% hits; AID 588358;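 active = binding more than 3 SD below its plate's average and above zero; inconclusive = below that plate limit but binding exactly zero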;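 also: hits lower antibody fragment binding to DSG3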
PAFAH2 inh: inhibitors of human PAFAH2. recombinant PAFAH2, FP-rhodamine activity probe, fluorescence polarization. inhibition, % at 3.39 µM. 340,000 compounds, 0.99% hits. Q99487;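 active = inhibition above the mean over all tested compounds plus 3 SD, cut at about 30% in these data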;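 also: inhibitors block probe labeling of enzyme so polarization drops; 0% = enzyme with DMSO and 100% = wells lacking PAFAH2 protein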
PfM18AAP inh-2: PfM18AAP inhibition, confirmation; shares compounds with PfM18AAP inh-1; recombinant PfM18AAP, H-Glu-NHMec fluorogenic cleavage; inhibition, % at 7.35 µM; 2,400 compounds, 28% hits;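 active = mean inhibition over replicate wells above the hit cutoff set for the earlier primary screen, cut at about 29% in these data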;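 also: 0% = median of test compound wells and 100% = 2 mM ZnCl2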
CTSL1 counter: counter-screen for PFM18AAP inhibitors: confirmation of human cathepsin L inhibitors; shares compounds with PfM18AAP inh-1; purified cathepsin L1, Z-Leu-Arg-MCA fluorescence; inhibition, % at 5.96 µM; 2,400 tested, under 10 active; AID 2178;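 active = average inhibition across replicates above the hit cutoff set in the earlier primary screen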;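 also: 0% = median of test compound wells and 100% = Z-Phe-Ala-diazomethylketone 1 µM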
Target sequence (P07711 whole entry, looked up): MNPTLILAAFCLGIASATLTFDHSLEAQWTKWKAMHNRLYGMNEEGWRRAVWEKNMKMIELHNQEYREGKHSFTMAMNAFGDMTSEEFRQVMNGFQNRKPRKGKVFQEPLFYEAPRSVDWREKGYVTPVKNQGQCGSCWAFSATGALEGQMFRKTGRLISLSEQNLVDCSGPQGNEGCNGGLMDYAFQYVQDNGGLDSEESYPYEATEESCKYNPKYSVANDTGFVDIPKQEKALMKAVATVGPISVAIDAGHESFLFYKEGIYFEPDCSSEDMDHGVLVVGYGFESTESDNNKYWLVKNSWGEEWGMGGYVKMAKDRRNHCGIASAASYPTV
An asterisk follows results filed as active; ? = inconclusive; · = not tested or not shown. Shown are actives, neighbours in structure and some others; about 3.8% of the full set was active somewhere.

SMILES | PfM18AAP inh-1 | PAFAH1B3 inh | PAFAH1B2 inh | pPAFAH inh | DSG3 Ab inh | PAFAH2 inh | others
COC(=O)c1c(NC(=O)CN2C(=O)NC3(CCC(C)CC3)C2=O)sc2c1CCC2 (centres undefined) | · | -4 | 0 | 5 | 113 | -5
CC(C)(C)c1nnc(N/N=C/c2ccc(Br)cc2)n(N)c1=O | 43* | 3 | 1 | 4 | 99 | 3 | PfM18AAP inh-2=-38;CTSL1 counter=2
COC(=O)Nc1nc(Sc2ncc(C(F)(F)F)cc2Cl)n[nH]1 | 69* | 1 | 5 | 3 | 98 | 6 | PfM18AAP inh-2=70*;CTSL1 counter=-1
CN(C(=O)c1ccccc1C(=O)OCC(=O)c1ccc(F)c(F)c1)C1CCCCC1 | · | -3 | 4 | · | 101 | 29
CCC1CCC2(CC1)NNC(=S)NN2 | 35* | 7 | 3 | 4 | 127 | 0 | PfM18AAP inh-2=39*;CTSL1 counter=0
CCN(CC)CCN(C(=O)c1ccc2ncsc2c1)c1nc2cc3c(cc2s1)OCO3 | 47* | 11 | 10 | -3 | 101 | -3 | PfM18AAP inh-2=-5;CTSL1 counter=6
CCC(CC)CN1C(Nc2ccccc2)=NC[C@@H]1C | -1 | 5 | 1 | 4 | 106 | 1
O=C(Cc1cccs1)NNC(=S)NC(=O)c1ccco1 | 34* | 3 | 6 | 3 | 97 | 2 | PfM18AAP inh-2=-16;CTSL1 counter=-3
CSc1ccc(/C=C/C(=O)OCC(=O)NC(C)C)cc1 | -11 | · | · | 5 | · | ·
Cc1cc(C)c(S(=O)(=O)Nc2ncn[nH]2)cc1C | 42* | -2 | 7 | -5 | · | 8 | PfM18AAP inh-2=11;CTSL1 counter=-2
CCc1ccc(NC(=S)NCc2ccccc2)cc1 | 3 | 9 | 3 | 1 | · | 7
COc1cccc(COC(=O)C(Cc2ccccc2)NC(=O)c2ccco2)c1 (centres undefined) | · | · | · | · | 105 | ·
Cc1nnc(N/N=C/c2ccccc2O)n1N | 24 | 7 | 0 | -3 | 100 | -1
COc1cc(/C=C/C(=O)OCC(=O)c2c(N)n(C)c(=O)n(C)c2=O)ccc1OCC#N | -5 | 8 | 0 | 6 | 95 | -7
COCCN1C=C(C(=O)OC)C(c2ccccc2C(F)(F)F)C(C(=O)OC)=C1 | -1 | 0 | -1 | 4 | 66 | -2
Cc1ccccc1NC(=O)c1cc(C(=O)c2cc(Cl)ccc2O)cn(-c2ccccc2C)c1=O | -6 | -15 | -10 | -6 | 93 | -41
Cn1cc(C(=O)Nc2ccc(C#N)cc2)c2ccccc2c1=O | 2 | 3 | 2 | 2 | 103 | 2
C[C@H](CO)N1C[C@H](C)[C@@H](CN(C)C(=O)Nc2ccc(C(F)(F)F)cc2)Oc2c(NC(=O)CCC(F)(F)F)cccc2C1=O | · | -2 | 28* | 1 | 101 | -7
Nc1ccc(-n2cc(-c3ccccc3)[nH]c2=S)cc1 | 44* | -1 | 3 | 2 | 102 | -1 | PfM18AAP inh-2=11;CTSL1 counter=-1
Cc1ccc(NC(=S)N2CCN(S(=O)(=O)c3ccccc3)CC2)cc1C | -4 | 4 | 6 | · | 110 | -2
Cc1cc(C)c2nc(NNC(=O)c3ccc(S(=O)(=O)N4CCCCC4)cc3)sc2c1 | 36* | 17 | 5 | 21 | 101 | 13 | PfM18AAP inh-2=-22;CTSL1 counter=3
CC(C)(C)c1ccc(C(=O)NCCC(=O)NC2=NCCS2)cc1 | · | 3 | 3 | 5 | ? | 1
COc1ccc(Oc2nnc(-c3ccc(C)cc3)c3ccccc23)cc1 | 2 | 3 | -4 | -1 | 101 | 1
CC1=NNC(=O)/C1=C\c1cn(-c2ccccc2)nc1-c1ccc(F)cc1 | 39* | 6 | 3 | · | 118 | -3 | PfM18AAP inh-2=64*;CTSL1 counter=0
CCNc1nc(NCC)nc(N/N=C/c2ccc(O)c(O)c2)n1 | 47* | 7 | 4 | 6 | 101 | -2 | PfM18AAP inh-2=33*;CTSL1 counter=0
SMILES | PfM18AAP inh-1 | PAFAH1B3 inh | PAFAH1B2 inh | pPAFAH inh | DSG3 Ab inh | PAFAH2 inh | others
COC(=O)c1sc(Nc2ccccc2)nc1C | -2 | 7 | 1 | -2 | 101 | -2
COc1ccc(NC(=O)CSc2n[nH]c(CNc3cccc(C)c3)n2)cc1 | 1 | 15 | 1 | 1 | 108 | -10
C=CCc1cccc(/C=N/c2ncn[nH]2)c1O | 57* | 2 | -4 | -2 | 103 | -5 | PfM18AAP inh-2=43*;CTSL1 counter=-4
C/C(Cn1nc([N+](=O)[O-])cc1C)=N\NC(=O)c1ccc(O)cc1O | 41* | 3 | 1 | 1 | 96 | 8 | PfM18AAP inh-2=4;CTSL1 counter=6
CC(C)n1c(SCC(=O)Nc2nncs2)nnc1-c1ccco1 | 74* | · | · | 21 | · | · | PfM18AAP inh-2=60*;CTSL1 counter=-3
NC(=O)C12C(=O)NC(=O)C1(C(=O)O)C21CCCC1 (centres undefined) | · | 9 | 1 | · | 93 | 3
O=C(c1ccc(Cl)cc1)c1c[nH]cc1-c1ccccc1 | 37* | 9 | 6 | 0 | · | 6 | PfM18AAP inh-2=-43;CTSL1 counter=1
O=c1c2ccccc2cnn1Cc1n[nH]c(=S)n1-c1ccc(Cl)cc1 | 35* | 0 | 6 | 1 | 93 | -1 | PfM18AAP inh-2=5;CTSL1 counter=-8
CSc1nc2oc3c(c2c2nncn12)CC(C)(C)SC3 | 32* | -1 | 7 | 5 | 115 | -1 | PfM18AAP inh-2=-6;CTSL1 counter=-10
Cc1snc(SCC(=O)c2ccc([N+](=O)[O-])cc2)c1C#N | 45* | 20 | -1 | · | 99 | 0 | PfM18AAP inh-2=-22;CTSL1 counter=6
Cc1c(Cc2ccccc2)c(=O)oc2c(O)c(O)ccc12 | 47* | · | · | · | · | · | PfM18AAP inh-2=23;CTSL1 counter=8
COC(=O)C(C(=O)OC)c1ncc(C(F)(F)F)cc1Cl | 4 | -10 | 5 | 2 | 100 | 0
CCSc1ccccc1C(=O)Nc1ccc(S(=O)(=O)NC(C)=O)cc1 | 32* | 12 | 2 | 4 | 99 | 0 | PfM18AAP inh-2=-33;CTSL1 counter=5
COc1cc(/C=C/C(=O)OCC(=O)Nc2ccc(S(N)(=O)=O)cc2)ccc1O | 7 | 3 | -1 | 4 | 92 | -3
Cc1c[n+](CC(=O)c2ccccc2)c(C)cn1 | 2 | 10 | -6 | -1 | 104 | -1
C[C@H](CO)N1C[C@H](C)[C@@H](CN(C)S(=O)(=O)c2cccc(F)c2)Oc2ncc(Br)cc2C1=O | · | · | · | · | 108 | ·
Cc1ccc(C(=O)CSc2ccccn2)cc1 | 44* | -5 | 0 | -4 | 108 | -4 | PfM18AAP inh-2=-26;CTSL1 counter=-6
COc1ccc2c(C(=O)NCc3ccc4c(c3)OCO4)c(-c3ccc(S(C)(=O)=O)cc3)sc2c1 | · | 0 | -1 | 3 | 97 | 7
CCN(CC)c1ccc(/C=N/NC(=S)NC)c(O)c1 | 41* | 5 | 3 | 3 | 101 | 16 | PfM18AAP inh-2=10;CTSL1 counter=12

Bioassay records as filed in PubChem.
